# This is a sample that favours compounds with a hit; in the whole collection about 6.4% have one here.
# KinaseGlo FLuc: Kinase-Glo luciferase inhibition (counter-screen); Q27757; Kinase-Glo luciferase, ATP luminescence, 8 min; Potency, µM (titrated, usually from 38.3 µM), without a hit: at the top dose activity change, negative = inhibition, actives largely listed as inhibitors; actives 0.28% (n = 200,000); AID 1379; note: nearly all actives have a fitted effect of over 60% in size
#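 Kinase-Glo luciferase light output from ATP and luciferin was measured with 10 uM ATP, within the enzyme's linear range. Buffer: 50 mM imidazole pH 7.2, 50 mM KCl, 7 mM MgCl2, 0.01% Tween 20, 0.05% BSA; luminescence read after 8 min at ambient temperature.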
# RORgamma inh: ROR gamma (mouse) transcription inhibition. P51450. Drosophila S2 Gal4-RORgamma UAS-luciferase reporter, 20 h. Potency, µM (highest dose often 53.6 µM), for inactives: at the top dose activity change, negative = inhibition, most hits filed as inhibitors. actives 5.4% (n = 310,000). AID 2551; note: nearly all actives have a fitted effect of over 60% in size
# Target sequence (P51450 whole entry, looked up, the tested form may be a part): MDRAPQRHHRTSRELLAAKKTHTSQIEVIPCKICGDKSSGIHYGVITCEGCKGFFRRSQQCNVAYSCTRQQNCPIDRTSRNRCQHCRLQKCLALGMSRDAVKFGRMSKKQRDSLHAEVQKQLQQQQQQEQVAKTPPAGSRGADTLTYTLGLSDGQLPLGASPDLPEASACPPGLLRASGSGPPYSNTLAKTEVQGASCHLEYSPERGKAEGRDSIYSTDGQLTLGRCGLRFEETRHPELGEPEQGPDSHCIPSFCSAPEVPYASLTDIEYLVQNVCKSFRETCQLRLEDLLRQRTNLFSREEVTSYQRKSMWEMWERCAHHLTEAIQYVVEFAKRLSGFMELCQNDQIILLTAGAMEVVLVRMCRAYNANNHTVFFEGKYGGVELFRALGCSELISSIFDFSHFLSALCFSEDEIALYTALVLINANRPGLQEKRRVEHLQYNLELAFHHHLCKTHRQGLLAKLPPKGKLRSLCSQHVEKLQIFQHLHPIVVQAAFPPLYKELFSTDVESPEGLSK
#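 Using a luciferase readout, inhibitors were identified by reduced reporter activity in Drosophila cells coexpressing a copper-inducible Gal4–ROR gamma fusion and UAS-driven Photinus luciferase, incubated 20 hr after 700 uM copper sulfate.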
# Gal4-VP16 FLuc: inhibits Gal4-VP16 luciferase reporter, ROR gamma counter-screen | Drosophila S2 Gal4-VP16 UAS-luciferase, luminescence, 20 h | Potency, µM (titrated, usually from 53.6 µM), for inactives: at the top dose activity, negative = inhibition, hits mostly inhibitors | actives 3.5% (n = 310,000) | AID 2546;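 note: Gal4-VP16 expression switched on by copper sulfate through the metallothionein promoter; nearly all actives have a fitted effect of over 50% in size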
# * = called active by the depositor; ? = inconclusive; nt = no result shown; ! = not active in a repeat; [ ] = another dose, or the depositor's remark. Calls come from the whole dose curve; as a rule, active = well fitted curve in the direction sought with a large enough effect; inconclusive = small, poorly fitted or top-dose-only effect, or another doubt; inactive = no such curve, though single readings can be large; an effect the other way counts as inactive or inconclusive. % is set by controls: 0 for no effect and ±100 for the full control effect; potency is the fitted concentration of half-maximal effect.
SMILES,KinaseGlo FLuc,RORgamma inh,Gal4-VP16 FLuc
O=c1c2ccc(Cl)cc2[nH]c(=S)n1-c1cccnc1,2%,14µM*,?
O=C(Cn1cnc2ccccc2c1=O)NCC(=O)N1CCC2(CC1)OCCO2,1%,-23%,7%
Cc1ccc(S(=O)ON2CCC(C(=O)O)(c3ccccc3)CC2)cc1 (centres undefined),0%[7.66 µM],nt,nt
O=C(O)Cc1ccc([N+](=O)[O-])cc1[N+](=O)[O-],-4%[7.66 µM],nt,nt
O=C1NC(=O)N(c2ccccc2)C(=O)/C1=C\C=C\c1ccccc1,nt,?,10µM*
N#CC(C#N)=NNc1ccc(S(=O)(=O)N2CCCC2)cc1,1%,?,?
CN1CCN(Cc2nc3ccccc3n2C)CC1,10%,-12%,-6%
COC(=O)c1ccc(N2C(=O)CC(N3CCC(n4c(=O)[nH]c5ccccc54)CC3)C2=O)cc1 (centres undefined),-3%,30%,-7%
CCc1ccc(N2NC(=O)/C(=C/C=C/c3ccco3)C2=O)cc1,-4%,?,-23%
Cc1ccccc1O,nt,22%,0%
CCCC(=O)Cl,nt,-10%,4%
COc1ccccc1C1=NCc2nnc(C)n2-c2ccc(Cl)cc21,-2%,-31%,-3%
Cc1ccc(-c2nc3ccccc3c(=O)n2-c2nccs2)cc1,-6%,5.6µM*,11µM*
O=C(CSC1c2ccccc2-c2ccccc21)N/N=C/c1ccccc1O,4%,13µM*,18µM*
Cc1cccc(CCNCc2cc3cccc(C)c3[nH]c2=O)c1,nt,?,7.9µM*
CC1OC(O[C@@H]2C(O)CC(O[C@@H]3C(O)C[C@@H](OC4CC[C@]5(C)[C@H](CC[C@H]6[C@@H]5CC[C@]5(C)C(C7=CC(=O)OC7)C(O)C[C@@]65O)C4)OC3C)OC2C)CC(O)C1O (some centres undefined),1%,2.2µM*,-3%
Cc1ccccc1-n1c(/C=C/c2ccccn2)nc2ccccc2c1=O,nt,17%,-6%
c1ccc(N2CC3(CCNCC3)C2)nc1,-2%,-18%,-8%
N#CS.N=C=S.N=C=S.[Cu].[NH2-].[NH2-].[NH2-].[NH2-].c1ccc2ncccc2c1,-2%[7.66 µM],nt,nt
CC[C@H](C)[C@H](NC(=O)CN)C(=O)N[C@@H](CC(C)C)C(=O)NCC(=O)N[C@@H](Cc1ccccc1)C(=O)N[C@H](C(=O)N[C@@H](Cc1ccccc1)C(=O)N[C@H](C(=O)N[C@@H](CC(C)C)C(=O)O)[C@@H](C)O)C(C)C,nt,21%,-3%
C[C@@H]1O[C@H](OC2[C@@H](O)[C@H](O)C(O)[C@H](O)[C@H]2O)[C@@H](N)C[C@@H]1N=C(N)C(=O)O (some centres undefined),-2%[7.66 µM],nt,nt
CN1CC(CNC(=O)OCc2ccccc2)CC2c3cccc4c3c(cn4C)CC21 (centres undefined),0%,16µM*,?
C=C(C)C1CCC(C)=CC1c1c(O)cc(O)cc1CCCCC (centres undefined),-4%[39.9 µM],?,-3%
CCOC(=O)CC(SP(=O)(OC)OC)C(=O)OCC (centres undefined),nt,0%,-14%
CC1CC2CCC(O2)C(C)C(=O)OC(C)CC2CCC(O2)C(C)C(=O)OC(C)CC2CCC(O2)C(C)C(=O)OC(C)CC2CCC(O2)C(C)C(=O)O1 (centres undefined),nt,0.11µM*,0.5µM*
SMILES,KinaseGlo FLuc,RORgamma inh,Gal4-VP16 FLuc
CCCCNS(=O)(=O)c1ccc(OCC(=O)N2CCN(Cc3ccc4c(c3)OCO4)CC2)cc1,nt,-8%,5.6µM*
CN1CCN(C(=O)COc2ccc(-c3nc4ccccc4s3)cc2)CC1,-25%,5µM*,10µM*
COCc1cc(C)c(C#N)c(=S)[nH]1,-2%,4µM*,?
CCN1C[C@@]2(COC)CCC(OC)[C@]34C5C[C@]6(O)[C@@H](OC)C[C@](OC(C)=O)(C([C@H](OC)C23)[C@H]14)C5[C@H]6OC(=O)c1ccc(OC)cc1 (some centres undefined),nt,0%,-11%
COc1ccc(O)c2c(=O)c3c(OC)cc4c(c3oc12)C1C=COC1O4 (centres undefined),nt,0.71µM*,?
c1ccc(OP(Oc2ccccc2)Oc2ccccc2)cc1,nt,0%,6%
CN(C)C(=S)SC(=S)N(C)C,3%[39.9 µM],6.3µM*,?
CON(C)C(=O)Nc1ccc(Br)c(Cl)c1,nt,18%,-10%
C[C@H](Br)CN(C[C@H](C)Br)c1ccc2c(c1)Cc1ccccc1-2,-4%[7.66 µM],nt,nt
COc1ccc(CN2C(=O)NC(=O)/C(=C/c3ccc(OC)c(OC)c3OC)C2=O)cc1,nt,-41%,1.3µM*
Cc1nccc2c1[nH]c1ccccc12,0%,-24%,-14%
CCC(C)n1c(O)c(/C=N/NC(=O)c2ccncc2)c(=O)[nH]c1=S (centres undefined),1%,?,?
CCOc1cc2[nH]c(=S)n(CCCC(=O)N3CCC4(CC3)OCCO4)c(=O)c2cc1OCC,1%,?,20µM*
CCN(CC)c1ncnc2c1ncn2[C@@H]1O[C@@H](COP(=O)(O)OP(=O)(O)C(Br)(Br)P(=O)(O)O)[C@H](O)[C@H]1O,-1%,-10%,-4%
COC(=O)[C@]12OC[C@]34C([C@@H](O)[C@@H]1O)[C@]1(C)CC(=O)C(O)=C(C)[C@@H]1C[C@H]3OC(=O)[C@H](O)[C@@H]24 (some centres undefined),nt,0.56µM*,0.22µM*
C[C@@H]1O[C@H](O[C@@H]2CC[C@@]3(C=O)[C@H]4CC[C@@]5(C)[C@@H](C6=CC(=O)OC6)CC[C@@]5(O)[C@@H]4CC[C@]3(O)C2)C[C@H](O)[C@@H]1O,0%[17.1 µM],-7%[16.9 µM],-11%[17 µM]
O=[N+]([O-])C(Br)(CO)CO,nt,-40%[10 µM],?
CN(C)C(=S)SSC(=S)N(C)C,-2%,0.11µM*,1µM*!
O=C1C=C2C(=CCOC2O)O1 (centres undefined),-5%,1.1µM*,0.89µM*
CCN1CCN(S(=O)(=O)c2ccc(Cl)c(C(=O)N(CC)CC(=O)Nc3ccc(OC)cc3)c2)CC1,nt,5.6µM*,-14%
O=P(O)(O)c1ccccc1 (tested in a mixture with another compound),-5%[7.66 µM],nt,nt
CC(=O)OC1C[C@@]2(C)C(c3ccoc3)C[C@H]3O[C@@]32[C@@]2(C)C(=O)C(O)=C3C(C)(C)C(=O)C=C[C@]3(C)C12 (some centres undefined),0%,3.2µM*,3.2µM*
C#CCN1C(C)=C(C(=O)CCO)[C@@H](c2cccc(-n3oo3)c2)C(C(=O)OC)=C1C,2%,26%,-8%
C[C@]12CCC(=O)C=C1CC[C@@H]1[C@@H]2CC[C@@]2(C)[C@H]1CC[C@]2(C)O,4%[39.9 µM],14%,6%
O=c1c2ccccc2nc(-c2ccco2)n1-c1nccs1,2%,3%,-1%
COc1cc(/C=C2\C(=O)NC(=O)N(c3ccccc3)C2=O)cc(OC)c1OC,-4%,?,7%
COc1ccc(C(C)=O)cc1CN1CC=C(c2ccccc2)CC1,nt,-30%,2%
Cc1[nH]c(=O)n(C(C)(C)C)c(=O)c1Cl,nt,4%,2%
CC(C)c1ccc(N2C(=O)NC(=O)/C(=C/C=C/c3ccco3)C2=O)cc1,12%,-99%,13µM*
CC(C)(C)c1ccc(C(=O)NC(=S)Nn2cnnc2)cc1,nt,14µM*,?
